# Screens deposited in PubChem BioAssay by National Center for Advancing Translational Sciences (NCATS).
# The list is not random: actives were taken first. Their share in the collection is about 6%.
# DRD3 antagonist: qHTS of D3 Dopamine Receptor Antagonist: qHTS; D(3) dopamine receptor (Homo sapiens), P35462; D3R cells, DiscoveRx beta-arrestin luminescence, antagonist mode; hits give low values; max response, negative = inhibition, %; 360,000 compounds, 2.5% hits; AID 652054, 2013; in the data active means max response below about -50%; inconclusive means no clear call, values can overlap the other calls; further: on the % scale 0 is the no-effect control and ±100 the full control effect
# Target sequence (P35462 whole entry, looked up): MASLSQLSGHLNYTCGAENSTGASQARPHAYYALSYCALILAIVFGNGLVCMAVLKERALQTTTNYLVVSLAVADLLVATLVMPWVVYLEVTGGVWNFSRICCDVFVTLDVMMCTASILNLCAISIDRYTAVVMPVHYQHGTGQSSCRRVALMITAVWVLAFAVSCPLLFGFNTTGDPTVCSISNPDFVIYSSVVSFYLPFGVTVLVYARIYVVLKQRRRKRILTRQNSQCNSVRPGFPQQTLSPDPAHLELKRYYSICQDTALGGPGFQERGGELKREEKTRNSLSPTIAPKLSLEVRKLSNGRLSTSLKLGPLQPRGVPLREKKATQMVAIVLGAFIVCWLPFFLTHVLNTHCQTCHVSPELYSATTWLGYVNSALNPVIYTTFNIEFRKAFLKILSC
#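 Cells plated overnight at 1500 cells/well, then exposed to library compounds with dopamine controls for 90 minutes at 37 degrees C. DiscoveRx reagent added for 30–60 minutes at room temperature; luminescence read, quantitative HTS format.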
# BCR signal inh: qHTS Assay to Find Inhibitors of Chronic Active B-Cell Receptor Signaling. 340,000 compounds, 0.05% hits. ABC-DLBCL IkBa-CBG/CBR reporter, luminescence ratio, 4 h. Potency, µM (series often up to 46.1 µM), inactives show top-dose activity change, negative = inhibition, usual class: inhibitors; active means well fitted inhibition curve with a large enough effect in the signal ratio, with a control signal flat, not every such curve was filed as active; inconclusive means small, poorly fitted or top-dose-only effect, or effect the other way, or a change in a side signal; the % refers to the signal ratio;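 further: potency means the concentration at half of the fitted maximal effect; plate controls were basal doxycycline-induced cells for no effect and cells given 10 µM MG132 for full effect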
#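 Concentration-response series (up to 46 uM) were applied to TMD8 dual-reporter cells for 4 h at 37C with doxycycline. Green/red ratio, after filter-overlap correction, defined %Activity; red signal alone was normalised to basal cells and zero luminescence.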
# D1 ag: Allosteric Agonists of the Human D1 Dopamine Receptor: qHTS. HEK293 T-REx D1 cells, calcium flux, agonist mode. AID 504660, 2011. 360,000 compounds, 1% hits. activation, % at 2 µM; in the data active means activation above about 30%; further: 0% is about no effect
#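 Tetracycline-induced HEK293 TREx D1 cells, force-coupled to calcium signalling, were dye-loaded with a no-wash calcium kit. Compound was pin-added after a 10 s baseline. Fluorescence was read kinetically at 1 cycle/s for 180 s, with calcium rises flagged as agonism.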
# D1 antag: Antagonist of Human D 1 Dopamine Receptor: qHTS; D(1A) dopamine receptor (Homo sapiens), P21728; HEK293 TREx D1 cells, calcium flux, dopamine EC80; hits give low values; activity change, negative = inhibition, % at 10 µM; 360,000 compounds, 3.2% hits; AID 504652, 2011; in the data active means activity change below about -30%; further: on the % scale 0 is the no-effect control and ±100 the full control effect
#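 Tetracycline-induced HEK293 Trex D1 cells, force-coupled to calcium, dye-loaded; compounds added and read 180 s, then EC80 dopamine added and calcium flux tracked kinetically another 180 s.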
# DRD3 agonist: qHTS of D3 Dopamine Receptor Agonist: qHTS. D(3) dopamine receptor (Homo sapiens), P35462. D3R DiscoveRx beta-arrestin cells, luminescence, 90 min. max activation, %. 410,000 compounds, 0.58% hits; in the data active means max activation above about 30%; further: 0% is about no effect
#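 Agonist-mode cell screen: cells plated at 1500/well and incubated overnight at 37 °C, then exposed to library compounds for 90 min at 37 °C. Detection reagent was added for 30–60 min at room temperature, and luminescence was read.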
# D1 PAM: Potentiators of Human D1 Dopamine Receptor: qHTS; potentiation, % at 10 µM; HEK293 TREx D1 cells, calcium flux, dopamine EC20 potentiation; 360,000 compounds, 0.036% hits; D(1A) dopamine receptor (Homo sapiens), P21728; in the data active means potentiation above about 30%; further: 0% is about no effect
# Starred values were filed as active, the others as inactive; ? = inconclusive; . = not tested or not shown; ! = repeats disagree.
SMILES,DRD3 antagonist,BCR signal inh,D1 ag,D1 antag,DRD3 agonist,D1 PAM
COC(=O)c1ccc(NC(=S)N2CCN(Cc3ccccc3)CC2)cc1,-9.3,-6.6%,16.7,-42.7*,-2.3,-5.9
COC(=O)c1c(NC(=O)CCCOc2ccc(C)cc2)sc2c1C(C(=O)OC)CC2 (stereo not given),.,.,6.6,13.5,4.0,5.3
C=C(C)Cn1c(SCC(=O)N/N=C/c2ccccc2)nc2ccccc2c1=O,-24.0,10.6%,6.6,-5.3,-5.1,0.1
Cc1ccc(Cl)cc1NC(=O)Cn1c(=O)n(C(C)C)c(=O)c2oc3ccccc3c21,.,.,-0.6,-0.3,1.2,-2.0
COc1cc(C)c(C)cc1S(=O)(=O)N1CCN(Cc2ccc3c(c2)OCO3)CC1,-54.5*,2.2%,2.8,-0.9,-16.2,4.2
Cc1ccc(NC(=O)CCN2CCCCC2)cc1,-15.8,?,0.2,-4.4,-21.0,4.2
CC1CCN(c2ccc3nnc(CCC(=O)Nc4ccc(F)c(F)c4)n3n2)CC1,2.4,-5.5%,1.3,-30.1*,-0.9,-7.5
Cc1cc(/C=C\c2ccc3cc(N(C)C)ccc3[n+]2C)c(C)n1-c1ccccc1,-60.7*,?,5.0,8.5,-41.9,-4.3
CC(C)[C@H](Nc1ccc(S(=O)(=O)N2CCOCC2)cc1[N+](=O)[O-])C(=O)OCC(N)=O,-14.4,-3.5%,1.9,-74.0*,-3.1,-7.4
Cc1ccc(-n2ncc3c(Nc4cccc(C(F)(F)F)c4)ncnc32)cc1C,.,4.9%,5.5,-17.4,7.9,-3.7
CCC(C)NCCOc1ccc(C)cc1[N+](=O)[O-] (stereo not given),-60.0*,?,2.3,1.8,-16.6,-4.7
Cc1ccc(-c2cc(C(F)(F)F)n3ncc(C(=O)O)c3n2)cc1,0.1,-0.2%,0.8,-0.9,5.3,-3.7
CC1CN(C(=O)Nc2ccc(C(=O)NCc3cccc(F)c3)cc2)c2ccccc2S1 (stereo not given),.,.,0.0,-43.0*,-5.9,3.6
CCN(C(=O)c1cc2c(s1)-c1ccccc1OC2)c1cc(OC)ccc1OC,-53.9*,?,5.1,-1.6,-11.6,-4.4
Cc1ccc(C(=O)/C=C/Nc2ccc(S(=O)(=O)Nc3cc(C)nc(C)n3)cc2)cc1,15.3,-0.4%,7.9,-56.6*,5.4,-3.0
CCc1ccc(CNc2ccc(N3CCN(C(C)=O)CC3)cc2)cc1,10.1,?,34.0*,-14.3,3.9,-0.3
Cc1cc(C)n(-c2nc3ccccc3nc2Nc2ccc3[nH]c(=O)[nH]c3c2)n1,24.5,?,4.2,19.2,41.8*,12.1
CCOc1ccc(NC(=O)CCS(=O)(=O)c2ccc3nc(C)sc3c2)cc1,.,.,2.4,0.3,-16.7,-4.1
O=C(CNC(=S)N(CCCN1CCOCC1)Cc1cccs1)NCc1ccccc1Cl,-58.5*,0.7%,4.0,-4.4,0.3,1.7
Cc1c(CNC(=O)C2CCC(=O)N(CCc3ccccc3)C2)cnn1C (stereo not given),-24.8,-7.9%,3.6,-32.6*,-13.1,1.9
CC(=O)N1CCCc2cc(S(=O)(=O)NCc3ccc(N(C)C)cc3)ccc21,.,.,6.5,1.1,2.5,-5.9
COc1ccccc1-c1noc(-c2ccc(NCc3ccco3)c([N+](=O)[O-])c2)n1,.,.,5.1,-12.2,-6.2,0.7
Cc1cc(NS(=O)(=O)c2ccc(NC(=O)C(C(C)C)N3C(=O)c4ccccc4C3=O)cc2)nc(C)n1 (stereo not given),-75.5*,5.6%,4.3,4.0,-5.7,-4.7
CN(c1ccc(C(=O)Nc2ccccc2C(=O)N2CCCC2)cc1)S(C)(=O)=O,0.0,.,1.1,-31.3*,-11.5,-7.1
CC(O)(c1ccncc1)c1nc(-c2cccc(C(F)(F)F)c2)cs1 (stereo not given),40.4,.,.,.,11.1,.
SMILES,DRD3 antagonist,BCR signal inh,D1 ag,D1 antag,DRD3 agonist,D1 PAM
COc1cc(/C=C2\SC(=S)N(Nc3ccccc3)C2=O)ccc1O,?,13.3%,121.9*,-2.7,-9.5,-4.2
Cc1ccc2c(c1)c(=O)c1ccccc1n2CCCC(=O)Nc1ccc(C)c(F)c1,.,.,6.7,-47.5*,0.1,-2.0
O=C(CN(C(=O)CCC(=O)Nc1ccccn1)c1ccc2c(c1)OCO2)NCc1ccc(F)cc1,-0.7,0.7%,1.4,7.0,-7.7,-5.0
COc1cc2ccnc(Cc3cccc(OC)c3OC)c2cc1OC,11.2,-17.2%,12.5,-44.4*,0.8,-1.1
Cc1ccc(Cl)cc1N1CCN(CCCNC(=O)C2COc3ccccc3C2)CC1 (stereo not given),.,.,41.3*,-37.0*,-28.2,-2.1
COc1ccc(C(=O)N(Cc2ccco2)Cc2cccs2)cc1,.,.,7.1,-12.1,.,-5.7
CC(=O)c1cc(CN2CCCCC2)cc(OC(C)C)c1,-19.4,-2.8%,2.6,-44.6*,-2.5,-7.0
COc1ccc(O)c(C(=O)c2cc(C#N)c(=O)n(-c3ccc(Cl)cc3)c2)c1,16.6,-8.7%,14.5,7.5,10.5,-1.1
COc1ccc(/C=C(\C#N)C(=O)NCCc2ccccc2)cc1OCc1ccccc1,-5.1,0.4%,33.5*,-26.4,3.5,-2.9
C/C(=N\Nc1nc2ccccc2[nH]1)c1ccc(Cl)s1,-3.7,?,0.5,2.7,-2.4,-10.8
CCC(c1nnnn1Cc1cccs1)N1CCN(C2CCCC2)CC1 (stereo not given),-63.2*,14.9%,-0.4,-6.7,3.1,-1.2
CC1CCCc2sc3nc(N4CCN(CCO)CC4)n4ncnc4c3c21 (stereo not given),-56.3*,-5.2%,1.6,12.2,-5.8,-6.0
NS(=O)(=O)c1ccc(Sc2ccccn2)c([N+](=O)[O-])c1,-6.1,-8.5%,2.4,-32.5*,-4.4,-3.9
Cc1cc(F)ccc1-c1cc(C(=O)NCc2ccccc2)[nH]n1,-89.0*,.,.,.,-20.2,.
CC(CCN1CCOCC1)c1ccccc1 (stereo not given),-12.2,0.6%,0.9,8.2,-1.6,-3.7
COc1cccc(-n2nnnc2S(C)(=O)=O)c1,-77.2*,?,2.1,-8.4,-8.3,0.2
Nc1nc(COC(=O)CCC(=O)c2ccccc2)nc(Nc2ccccc2)n1,11.3,?,3.2,-32.0*,-4.0,-10.7
